Data reported in PubChem BioAssay (NCATS).
Where “and” joins values, the source holds several entries; their conditions need not be identical. Identical values can stand only once. Unmarked numbers belong to inactive results. Records with an inconclusive call do not appear. Calls of active or inactive are those of the source. Unless noted, calls follow the shape of the dose curve; as a rule, active = well fitted curve in either direction with a large enough effect (not every such curve was filed as active); inconclusive = small, poorly fitted or top-dose-only effect, or another doubt; inactive = flat fitted curve, though single readings scatter.

Legend:
[1] = AP1 Signaling Pathway (AID 357); settings: ME-180 AP-1-bla reporter, EGF-induced, beta-lactamase ratio, 5 h; also: % is scaled to controls: 0 for no effect and ±100 for the full control effect
How it was run: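 Titration-series screen for positive or negative modulators of EC50 EGF-induced signaling in ME-180 cells carrying an AP-1-driven beta-lactamase reporter. After 5 hours at 37 degrees Celsius, CCF4 460nm/530nm emission ratio gave %Activity; AC50 values derived.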

[2] = target: Cytochrome P450 1A2 (Homo sapiens) (UniProt P05177); test: p450-cyp1a2 (AID 410; calls by dose curve; also: potency is read from the fitted curve at half-maximal effect;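 as to activity change, negative = inhibition: -100% = full effect of reference inhibitor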); settings: recombinant CYP1A2, luciferin-ME demethylation, luminescence; series mostly up to 25.6 µM
How it was run: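 20nM CYP1A2 with 100uM Luciferin-ME (at Km) in 100mM KPO4; compound preincubated 10 min, NADPH regeneration added, 60 min at room temperature. Luciferin quantified by luminescence after detection reagent; normalized to 57 uM furafylline.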

[3] = NFAT Signaling Pathway (AID 444); settings: Jurkat NFAT-bla M1, carbachol, beta-lactamase ratio, 5 h;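 also: carbachol stimulus at about its EC50 of 1 µM final; % is scaled to controls: 0 for no effect and ±100 for the full control effect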
How it was run: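 Read-out: CCF4 FRET ratio (460 nm/530 nm) after 1 h RT dye loading, used for %activity and AC50 from titration series. Cells: Jurkat NFAT-β-lactamase/M1 line, treated with compound plus 1 uM carbachol for 5 h, 37 °C.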

[4] = target: Glucocorticoid receptor (Homo sapiens) (UniProt P04150); test: GR-GFP Redistribution (AID 450;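 active = compounds whose dose series gives a full or clear partial fitted curve of increased nuclear translocation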; also: potency is read from the fitted curve at half-maximal effect); settings: U2OS GR-GFP nuclear translocation, laser cytometry, 2 h
[5] = target: Glucocorticoid receptor (Homo sapiens) (UniProt P04150); test: GR-EFC Redistribution (AID 451; calls by dose curve; also: potency is read from the fitted curve at half-maximal effect); settings: CHO-K1 GR-EFC translocation, beta-gal luminescence, 2 h
How it was run: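 Translocation of GR-ED fusion to nuclear EA restores b-gal, read by luminescence after 1 h room-temperature detection. Engineered CHO-K1 biosensor cells, 1,000/well, exposed 2 h at 37 C to titrations up to 46 uM final.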

[6] = target: Mitogen-activated protein kinase 10 (Mus musculus) (UniProt Q61831); test: JNK3 AlphaScreen Assay (AID 530); settings: JNK3 lysate, c-Jun phosphorylation; series mostly up to 25.6 µM;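 also: kinase came from lysate of stimulated human HepG2 cells; signal reports phosphorylation of biotinylated GST-cJun 1-79 at Ser73 with 10 µM ATP; % is scaled to controls: 0 for no effect and ±100 for the full control effect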
How it was run: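 Compound titrations were preincubated 15 minutes at room temperature with substrate, antibody and pre-activated JNK3-containing HepG2 lysate. Reactions were started with 10 uM ATP and stopped with EDTA-containing bead buffer for AlphaScreen detection.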

[7] = Stat Signaling Pathway (AID 446); settings: ME-180 (cervical carcinoma) SIE beta-lactamase reporter, IL-6 stimulated, 5 h;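 also: ME-180 cervical cancer cells given 40 pM IL-6 alongside compound; SIE-controlled beta-lactamase reporter measured as 460/530 nm FRET emission ratio; % is scaled to controls: 0 for no effect and ±100 for the full control effect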
How it was run: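 IL-6/STAT signaling read in ME-180 cells via an SIE beta-lactamase reporter. Stimulus was 40 pM IL-6 (its AC50) for 5 hrs, so both activation and inhibition register.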

[8] = target: Lysosomal acid glucosylceramidase (Homo sapiens) (UniProt P04062); test: Glucocerebrosidase-p2 (AID 348; in the data active = potency below about 10 µM; also: potency is read from the fitted curve at half-maximal effect); settings: purified GBA, blue fluorogenic substrate, 40 min
How it was run: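 Compounds titrated from 0.6 nM upwards against 0.2 nM enzyme in pH 5.9 citric acid/KH2PO4, taurocholate, tween-20; blue fluorogenic substrate 80 uM, 40 min room temperature, stopped and read Ex 365/Em 440 for AC50.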

Cytochrome P450 1A2 (Homo sapiens), sequence (P05177 whole entry, looked up): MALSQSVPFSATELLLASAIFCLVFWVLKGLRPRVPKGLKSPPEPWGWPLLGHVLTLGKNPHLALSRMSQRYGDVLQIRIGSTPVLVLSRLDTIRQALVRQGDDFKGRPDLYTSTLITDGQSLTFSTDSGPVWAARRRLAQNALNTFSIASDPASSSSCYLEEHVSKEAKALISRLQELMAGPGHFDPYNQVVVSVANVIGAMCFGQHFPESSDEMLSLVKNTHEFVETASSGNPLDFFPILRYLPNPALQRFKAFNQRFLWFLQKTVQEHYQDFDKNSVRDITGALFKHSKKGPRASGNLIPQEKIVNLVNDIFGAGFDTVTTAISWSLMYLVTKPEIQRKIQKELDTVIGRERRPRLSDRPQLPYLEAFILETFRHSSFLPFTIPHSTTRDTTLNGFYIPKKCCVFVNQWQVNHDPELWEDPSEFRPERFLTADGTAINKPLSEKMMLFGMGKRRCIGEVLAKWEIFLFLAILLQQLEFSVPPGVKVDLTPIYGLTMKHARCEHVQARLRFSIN
Glucocorticoid receptor (Homo sapiens), sequence (P04150 whole entry, looked up, the tested form may be a part): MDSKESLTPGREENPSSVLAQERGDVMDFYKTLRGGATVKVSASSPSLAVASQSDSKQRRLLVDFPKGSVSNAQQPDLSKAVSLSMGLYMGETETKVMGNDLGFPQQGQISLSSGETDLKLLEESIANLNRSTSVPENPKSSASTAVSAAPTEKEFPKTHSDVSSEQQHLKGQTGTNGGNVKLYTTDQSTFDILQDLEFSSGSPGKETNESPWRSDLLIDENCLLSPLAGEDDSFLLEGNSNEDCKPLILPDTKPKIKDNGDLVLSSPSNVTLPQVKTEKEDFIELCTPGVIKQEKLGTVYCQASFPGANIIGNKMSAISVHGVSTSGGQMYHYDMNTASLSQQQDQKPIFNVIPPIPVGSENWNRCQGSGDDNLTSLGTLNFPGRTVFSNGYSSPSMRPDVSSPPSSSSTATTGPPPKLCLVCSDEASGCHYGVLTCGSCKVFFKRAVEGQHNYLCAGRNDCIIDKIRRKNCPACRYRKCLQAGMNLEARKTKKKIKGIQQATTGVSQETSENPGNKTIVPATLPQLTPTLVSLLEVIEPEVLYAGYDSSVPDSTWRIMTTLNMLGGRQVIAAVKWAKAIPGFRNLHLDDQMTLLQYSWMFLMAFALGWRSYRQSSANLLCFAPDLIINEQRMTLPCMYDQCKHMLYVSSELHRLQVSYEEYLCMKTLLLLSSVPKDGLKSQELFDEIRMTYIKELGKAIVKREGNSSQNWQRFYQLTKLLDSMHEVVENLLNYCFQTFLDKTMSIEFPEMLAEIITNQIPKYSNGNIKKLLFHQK
Lysosomal acid glucosylceramidase (Homo sapiens), sequence (P04062 whole entry, looked up): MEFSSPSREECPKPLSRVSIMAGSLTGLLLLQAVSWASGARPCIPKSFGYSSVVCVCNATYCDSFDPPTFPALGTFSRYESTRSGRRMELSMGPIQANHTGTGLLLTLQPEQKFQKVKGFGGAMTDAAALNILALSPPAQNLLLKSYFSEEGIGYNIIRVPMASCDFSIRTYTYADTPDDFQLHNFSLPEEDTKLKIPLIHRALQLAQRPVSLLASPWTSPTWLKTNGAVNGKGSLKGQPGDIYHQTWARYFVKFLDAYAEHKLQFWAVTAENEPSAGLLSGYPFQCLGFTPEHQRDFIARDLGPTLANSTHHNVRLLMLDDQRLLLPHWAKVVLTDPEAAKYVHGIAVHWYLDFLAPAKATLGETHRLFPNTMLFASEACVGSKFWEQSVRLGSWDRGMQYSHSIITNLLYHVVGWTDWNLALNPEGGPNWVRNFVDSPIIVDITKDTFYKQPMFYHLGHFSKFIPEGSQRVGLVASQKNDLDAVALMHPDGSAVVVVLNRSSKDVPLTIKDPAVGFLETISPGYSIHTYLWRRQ

| SMILES | activity change, negative = inhibition ([1]; at 7.69 µM (top of the series)) | activity change, negative = inhibition ([1]; at 17.2 µM (top of the series)) | activity change, negative = inhibition ([1]; at 38 µM (top of the series)) | Potency [2] | activity change, negative = inhibition ([3]; at 7.69 µM (top of the series)) | activity change, negative = inhibition ([3]; at 17.2 µM (top of the series)) | Potency [4] | Potency [5] | outcome [6] | activity, negative = inhibition ([7]; at 17.2 µM (top of the series)) | activity change, negative = inhibition ([3]; at 38 µM (top of the series)) | activity, negative = inhibition ([7]; at 38 µM (top of the series)) | Potency [8] |
| --- | --- | --- | --- | --- | --- | --- | --- | --- | --- | --- | --- | --- | --- |
| CNCCC=C1c2ccccc2CCc2ccccc21 | -6.8% | 15.1% and 18.2% | 16.2% | 25.1 µM (active) | -80.1% (active) | -86.8% (active) | > 46 µM and > 20.6 µM | > 46 µM and > 20.6 µM and > 9.22 µM | inactive |  |  |  |  |
| CCN1CCC[C@H]1CNC(=O)c1c(OC)ccc(Br)c1OC |  | -5.77% |  | inactive |  | -26.9% |  |  | inactive | 14.1% |  |  |  |
| CCOc1ccc(Cc2nccc3cc(OCC)c(OCC)cc23)cc1OCC |  | -1.91% |  | 10 µM (active) |  | -11.6% | > 20.6 µM | > 20.6 µM | inactive | -1.62% |  |  |  |
| O=C(COc1ccc(Cl)cc1)N1CCN(Cc2ccc3c(c2)OCO3)CC1 |  | -14.6% |  | 5.01 µM (active) |  | 15.3% |  |  | inactive | 1.26% |  |  |  |
| NCCc1ccn[nH]1 |  | 2.73% |  | inactive |  | -6.22% | > 20.6 µM | > 20.6 µM | inactive |  |  |  |  |
| COc1cc(-c2ccc(=O)[nH]n2)ccc1OC(F)F |  | -8.42% | 17.6% | 10 µM (active) and 5.01 µM (active) and 2.51 µM (active) |  | -13.5% | > 46 µM and > 20.6 µM | > 46 µM and > 20.6 µM | inactive | 0.425% | -7.13% | -14.4% |  |
| CCN(CC)C(=O)N1CCN(C)CC1 |  | 1.31% |  | inactive |  | -7.87% | > 20.6 µM | > 20.6 µM | inactive |  |  |  |  |
| Cc1cc(N)c2cc(NC(=O)Nc3ccc4nc(C)cc(N)c4c3)ccc2n1 | 14% |  |  | inactive | -11.7% |  |  |  | inactive |  |  |  | > 11.4 µM |
| CC(C)COC(=O)OCN1C(=O)CN(CCN2CC(=O)N(COC(=O)OCC(C)C)C(=O)C2)CC1=O |  |  | 5.55% | inactive |  |  | > 46 µM | > 46 µM | inactive |  | 7.64% | -1.3% |  |
